The results in this text go back to PubChem BioAssay AID504332 (National Center for Advancing Translational Sciences (NCATS), 2011).

The campaign covered roughly 350,000 compounds. About 31,000 (8.9%) were called active. Where a call stands in place of a potency, no number is given. Not shown: some 15% with an inconclusive outcome. Calls come from the whole dose curve; as a rule, active = well fitted inhibition curve with a large enough effect; inconclusive = small, poorly fitted or top-dose-only effect; inactive = no such curve, though single readings can be large or run the other way. Only a selection was taken, and actives are over-represented in it overall.
Potency is the fitted concentration of half-maximal effect.

Chain of Histone-lysine N-methyltransferase EHMT2 (Homo sapiens) (Q96KQ7 913-1193 limits assumed): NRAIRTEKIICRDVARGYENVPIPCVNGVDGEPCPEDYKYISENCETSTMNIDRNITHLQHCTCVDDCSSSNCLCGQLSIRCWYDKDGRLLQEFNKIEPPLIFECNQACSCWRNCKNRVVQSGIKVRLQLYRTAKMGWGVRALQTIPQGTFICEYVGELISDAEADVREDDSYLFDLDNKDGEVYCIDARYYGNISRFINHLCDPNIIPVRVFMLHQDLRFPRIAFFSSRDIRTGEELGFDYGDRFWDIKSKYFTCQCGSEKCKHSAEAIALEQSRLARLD

This assay has as its target Histone-lysine N-methyltransferase EHMT2 (Homo sapiens) (UniProt Q96KQ7). Briefly: qHTS Assay for Inhibitors of Histone Lysine Methyltransferase G9a. Note: nearly all actives have a fitted effect of over 75% in size. The conditions noted are these: G9a H3K9 monomethylation, AlphaScreen, 2 h; series mostly up to 59 µM. A digest of the protocol: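 Readings reflect AlphaScreen signal from monomethyl-H3K9 antibody detection. HMT at 20 nM; substrate b-H3K9 500 nM; cofactor SAM 20 uM; 2 h RT reaction; compounds tested as titrations in qHTS with 15 min preincubation.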
Regarding `COc1cc2c(C(=O)N(C)c3cc(Cl)ccc3OC)cn(C)c(=O)c2cc1OC`, the Potency result is “inactive”. `Cc1ccc(Cn2ccc(NC(=O)C3C4CCC(C4)C3C(=O)O)n2)cc1` (stereo unspecified): the Potency was 56.2 µM (active).

As to `CC1CN(CCOc2ccccc2[N+](=O)[O-])CC(C)O1` (stereo unspecified), the Potency is 10 µM (active). As for `COc1cccc(C2CC(c3cccs3)=NN2C(=O)CSC2=NCCS2)c1OC` (stereo unspecified), the Potency result was “inactive”. As for `Nc1ccc(Nc2ccccc2)cc1`, the Potency is 4.47 µM (active). For the compound `OCCN(Cc1ccccc1)Cc1ccc(Cl)cc1`, the Potency is 22.4 µM (active). Regarding `COc1ccccc1CNCc1ccc(C(=O)O)s1`, the Potency result was “inactive”. On the same count and under the same terms, with `Cc1ccc(C)c(Cn2c(CCCNC(=O)C3CCCCC3)nc3ccccc32)c1` the entry was “inactive”; with `CNC(=O)NC(=O)CSc1nnc(-c2ccc(F)cc2)n1CC1CCCO1` (stereo unspecified), “inactive”; with `COc1cc(-c2c(-c3ccc4c(c3)OCO4)noc2C)ccc1F`, “inactive”. Take `COC(=O)c1ccccc1NC(=O)c1cncc(Br)c1`: the Potency result is “inactive”. With `Cc1nn(C(C)C(=O)Nc2ccc(C(C)C)cc2)c(=O)c2c1sc1ccccc12` (stereo unspecified), the Potency result is “inactive”. Turning to `CC(=O)Nc1ccc(C(=O)Nc2nc(-c3cc(C)n(Cc4ccccc4)c3C)cs2)cc1`, the Potency result was “inactive”. For the compound `CC(C)Cc1nnc(NC(=O)CCc2ccccc2)s1`, the Potency was 35.5 µM (active). Still for that read-out and setting: with `CCOc1c(OC)cccc1C(=O)NCC1(c2ccccc2)CCCC1` the entry was “inactive”; with `COc1ccccc1N1CCN(c2ncnc3onc(-c4cccc(Cl)c4)c23)CC1`, “inactive”; with `COCCSc1nnc(NC(=O)CCS(=O)(=O)Cc2ccccc2)s1`, “inactive”. On the same count and under the same terms, with `COc1ccc(S(=O)(=O)n2cnc3ccccc32)c(C)c1` the entry was “inactive”. Take `CCC(=O)c1ccc(OCC(=O)N(CC)CC2COc3ccccc3O2)cc1` (stereo unspecified): the Potency result was “inactive”.

Consider `O=S(=O)(O)c1nc2ccccc2n1Cc1ccc(Cl)cc1`, for which the Potency was 50.1 µM (active).

In the case of `CC(NC(=O)CCc1cn(Cc2ccccc2Cl)c2ccccc12)c1ccccc1` (stereo unspecified), the Potency entry is “inactive”. The same measure, in the same setting: as for `O=Cc1cn(Cc2ccccc2)nc1-c1cccnc1`, the entry is “inactive”; as for `COc1cccc(NC(=O)CN(C)C(=O)/C=C/c2cn(-c3ccccc3)nc2-c2cccs2)c1`, “inactive”.

Consider `CCCCN(CC)CCCNC(=O)Cn1ncc2c([nH]c3ccc(C)cc32)c1=O`, for which the Potency result is “inactive”.

Consider `CC1CCCN(c2csc3ccc(F)cc3c2=O)C1` (stereo unspecified), for which the Potency entry was “inactive”. Still for that read-out and setting: with `Cc1cccc(NC(=S)NCc2ccc3[nH]c4c(c3c2)CCCC4)c1` the figure was 39.8 µM (active).

`O=C(CSc1nnc(COc2ccc(Cl)cc2)n1Cc1ccco1)N1CCNC1=O`: the activity, negative = inhibition was -16.3% [at 0.501 µM] (inactive). As for `COc1cc(CCC(=O)N2CCN(c3ccccc3Cl)CC2)cc(OC)c1OC`, the activity, negative = inhibition was -9.07% [at 102 µM] (inactive). Regarding `O=C(COc1ccc(Cl)cc1)NCc1nnc(SCC(=O)NCC2CCCO2)o1` (stereo unspecified), the Potency entry is “inactive”. In the case of `COc1cccc(OC)c1OCCN1CCN(C(=O)c2ccco2)CC1`, the activity, negative = inhibition is 12.4% [at 102 µM] (inactive). For the compound `CN(NS(=O)(=O)c1cccs1)c1ncc(C(F)(F)F)cc1Cl`, the activity, negative = inhibition is 61.6% [at 102 µM] (inactive). Consider `CCOC(=O)c1[nH]c2ccc(OC)cc2c1NC(=O)N1CCOCC1`, for which the Potency is 50.1 µM (active). With `CC1=C(C(=O)Nc2ccccc2)C(c2ccc(C)cc2)n2nc(SCc3ccccc3C)nc2N1` (stereo unspecified), the Potency entry was “inactive”. Regarding `COc1ccc(Nc2ccc([N+](=O)[O-])cn2)cn1`, the Potency entry was “inactive”. As to `Cc1nn2c(=O)cc(COC(=O)CNC(=O)c3ccc(F)cc3)nc2s1`, the Potency entry was “inactive”. Take `CCN(CC)S(=O)(=O)c1ccc(C(=O)N=c2sc3cccc(OC)c3n2C)cc1`: the Potency entry is “inactive”. In the case of `COc1ccc(CCNC(=O)CCNS(=O)(=O)c2cc(Br)cnc2N)cc1OC`, the Potency entry is “inactive”. Take `COc1ccccc1C(CNC(=O)c1cccc(S(=O)(=O)Nc2ccc(F)cc2)c1)N(C)C` (stereo unspecified): the activity, negative = inhibition is 17.4% [at 12.7 µM] (inactive). Turning to `NC(N)=N/N=C/c1ccc(OCc2ccc(Cl)cc2Cl)cc1`, the Potency was 50.1 µM (active). As to `Cc1ccc(-n2c(C)cc(/C=N/Nc3ccc([N+](=O)[O-])cn3)c2C)c(C)c1`, the Potency result was “inactive”.

As for `COc1cc(NC(=S)N2CCCC(C)C2)cc(OC)c1OC` (stereo unspecified), the Potency is 50.1 µM (active).

In the case of `Cc1nc(-c2ccc(F)cc2)c(CC(=O)Nc2cccc(S(=O)(=O)N3CCOCC3)c2)s1`, the activity, negative = inhibition is 9.73% [at 0.501 µM] (inactive). Regarding `O=C(COC(=O)Cc1ccc(F)cc1)Nc1cc(S(=O)(=O)N2CCOCC2)ccc1N1CCCC1`, the Potency entry was “inactive”. For the compound `S=c1ccc2ccccc2[nH]1`, the Potency was 4.47 µM (active). Take `Cc1ccc(Cn2ccc(NC(=O)c3cc(C(C)C)on3)n2)cc1`: the Potency result was “inactive”. With `CCC(C)NC(=O)/C=C/c1ccc(S(=O)(=O)NCc2ccco2)cc1` (stereo unspecified), the Potency result was “inactive”. In the case of `COc1ccc(NS(=O)(=O)c2ccc(F)cc2F)cn1`, the Potency result was “inactive”. As to `COC(=O)c1cc(C(=O)OC)cc(N2C(=O)CC(N3CCN(c4ccccc4)CC3)C2=O)c1` (stereo unspecified), the Potency was 15.8 µM (active). For the compound `Cn1c(SCC(=O)c2ccc(F)cc2)nnc1-c1ccccn1`, the Potency result is “inactive”.

As to `Cc1ccn2c(=O)c(NC(=O)c3cccc4ccccc34)c(C)nc2c1`, the Potency entry is “inactive”.

For the compound `CCOC(=O)c1ccc(NC(=O)Cn2c(=O)n(-c3ccc(C)cc3)c(=O)c3c2cnn3C)cc1`, the Potency result was “inactive”. In the case of `CCN(CC)C(=O)c1nc[nH]c1C(=O)N(C)Cc1ccccc1`, the activity, negative = inhibition was -4.89% [at 2.33 µM] (inactive). On the same count and under the same terms, as for `O=C(CCC1CCCCC1)Nc1cc(C(F)(F)F)ccc1N1CCOCC1`, the figure is 42.8% [at 102 µM] (inactive); as for `O=C(NCCCN1CCCC1=O)C(=O)NCC1OCCN1S(=O)(=O)c1ccc(Br)cc1` (stereo unspecified), 30.6% [at 102 µM] (inactive).

For the compound `CCc1c(C)nc(N)n2c(SCC(=O)NC3CCCCC3)nnc12`, the activity, negative = inhibition is -19.6% [at 102 µM] (inactive). Consider `COc1ccccc1N1CCN(C(=O)C2CCN(S(=O)(=O)c3c(C)noc3/C=C/c3ccc(C)cc3)CC2)CC1`, for which the Potency entry is “inactive”. `O=C(N/N=C/c1ccc(Br)o1)c1cncc(Br)c1`: the Potency entry is “inactive”. Consider `COCCCn1c(SCC(=O)NC2CCCC2)nnc1-c1ccccc1`, for which the Potency result was “inactive”. For `COc1ccc(-n2c(C)csc2=S)cc1`, the Potency result was “inactive”. In the case of `CCOc1ccc(N2C(=O)CC(N(CCc3ccc(OC)c(OC)c3)C(=S)Nc3ccccc3)C2=O)cc1` (stereo unspecified), the Potency result was “inactive”.

As to `COc1cc2[nH]c(=O)n(Cc3ccc(C(=O)NCc4ccc(C)cc4)cc3)c(=O)c2cc1OC`, the Potency result is “inactive”. For `Cc1noc(/C=C/c2ccco2)c1S(=O)(=O)N1CCC(C(=O)Nc2ccc(Cl)cn2)CC1`, the Potency result is “inactive”.

As for `Cn1cccc1C(=O)N1CCc2ccccc2C1`, the Potency is 2 µM (active). In the case of `COc1ccc(C(=O)/C=C/c2ccc(OC3CSC3)cc2)cc1`, the Potency entry was “inactive”. On the same count and under the same terms, with `CC(C)c1ccc(N(C(=O)c2ccco2)C(C(=O)NC2CCCC2)c2cccnc2)cc1` (stereo unspecified) the entry was “inactive”; with `CCCCCn1c(=O)[nH]c2cc(C(=O)Nc3cc(C)cc(C)c3)ccc2c1=O`, “inactive”; with `Cc1ccc(NN=Nc2nc3c([nH]2)c(=O)n(C)c(=O)n3C)cc1`, 1.58 µM (active). In the case of `COc1cc(C(=S)N2CCOCC2)cc(OC)c1OC(=O)c1cc([N+](=O)[O-])cc([N+](=O)[O-])c1`, the Potency is 31.6 µM (active). In the case of `CCOc1ccc2[nH]c3nc(SCC(=O)NC4CCCC4)nnc3c2c1`, the Potency entry is “inactive”. `COc1cc(CN2CCN(Cc3ccc(C)cc3)CC2)c([N+](=O)[O-])cc1OC`: the Potency was 4.47 µM (active).

Consider `Cc1ccccc1OCC(O)CN1CCN(c2ccccn2)CC1` (stereo unspecified), for which the Potency result is “inactive”. `COc1ccccc1CNC(=O)C(=O)NCC(c1cccs1)S(=O)(=O)c1cccs1` (stereo unspecified): the Potency result was “inactive”. Take `O=C(c1cn(-c2ccccc2)nc1-c1cc2ccccc2oc1=O)N1CCOCC1`: the Potency result was “inactive”. Still for that read-out and setting: with `CCN(CC(=O)Nc1ccc(S(=O)(=O)N2CCCC2)cc1)CC(=O)Nc1cccc(OC)c1` the figure was 31.6 µM (active); with `O=C(Nc1ccccc1N1CCN(C(=O)c2ccccc2)CC1)c1ccco1`, “inactive”; with `O=C(CCc1nc(CN2CCN(S(=O)(=O)c3ccc(F)cc3)CC2)no1)N1CCCCC1`, “inactive”. As to `Cc1ccc(C(=O)OCC(=O)Nc2ccc(Cl)cn2)cc1S(=O)(=O)N1CCOCC1`, the Potency entry is “inactive”. As to `COc1cc(C(=O)Nc2cc(C(F)(F)F)ccc2-n2cncn2)cc(OC)c1OC`, the activity, negative = inhibition was 1.32% [at 102 µM] (inactive).

Consider `O=C(CN1CCN(c2ccc(Cl)cc2)CC1)c1ccccc1`, for which the Potency was 8.91 µM (active). Same read-out and setting: with `C=CCn1c(-c2ccc3[nH]c(C)c(C)c3c2)n[nH]c1=S` the figure was 1 µM (active); with `COc1cc2c(cc1OC)C(C(=O)Nc1cc(C)c(OC)c(C)c1)CC(=O)N2` (stereo unspecified), “inactive”; with `Cc1ccc(CN(C)CC(=O)Nc2cccc([N+](=O)[O-])c2)o1`, “inactive”. For `CN(C(=O)CSc1nnc(NC(=O)Nc2ccccc2)s1)c1ccccc1`, the Potency entry was “inactive”. In the case of `CC1=C(C(=O)OCc2ccccc2)C(c2ccco2)n2ncnc2N1` (stereo unspecified), the Potency entry was “inactive”. As to `Cc1cc(C)c(NC(=O)CS(=O)CC(=O)Nc2cccnc2)c(C)c1` (stereo unspecified), the Potency result was “inactive”. `COCCCNC(=O)Cc1ccc(-n2c(C)nc3cccnc32)cc1`: the activity, negative = inhibition was 3.74% [at 102 µM] (inactive).

Take `CC(C)(C)c1cc(=O)n2c(nc3ccccc32)[nH]1`: the Potency result is “inactive”. On to `O=C(NCCCN1CCOCC1)c1cc(-c2ccccc2F)no1`, for which the Potency result is “inactive”. For the compound `COc1ccc(CNC(=O)c2ccc(NC(=O)N3CC4CCCN4c4ccccc43)cc2)cc1` (stereo unspecified), the Potency is 7.08 µM (active). Turning to `CCOc1cc(-c2noc(CCC(=O)N3CCOCC3)n2)ccc1OC`, the Potency entry is “inactive”.

Regarding `O=C(CSc1ccc(-c2ccccc2)nn1)NCC1CCCO1` (stereo unspecified), the Potency is 44.7 µM (active). On the same count and under the same terms, as for `Brc1ccc(-c2nn[nH]n2)cc1`, the entry is “inactive”; as for `Cc1onc(-c2ccccc2Cl)c1C(=O)OCc1nnc(-c2ccccc2)o1`, “inactive”; as for `Cc1cc(C)cc(NC(=O)Cc2csc(C)n2)c1`, “inactive”. With `COc1ccc(C2CC(=O)NC(=O)C2)cc1`, the Potency entry is “inactive”. Same read-out and setting: as for `CCC(=O)N1N=C(c2ccc(OC)cc2)CC1c1cn(-c2ccccc2)nc1-c1cccs1` (stereo unspecified), the entry is “inactive”.
